Source: PubChem BioAssay (National Center for Advancing Translational Sciences (NCATS))
HCV inh: qHTS Assay for Inhibitors of Hepatitis C Virus (HCV); Huh7.5.1 HCVcc-Cre infection, luciferase reporter, 44 h; Potency, µM (top dose mostly 41.8 µM), without a hit: at the highest dose activity change, negative = inhibition, most hits filed as inhibitors; 340,000 tested, 3.4% active; active = well fitted inhibition curve with a large enough effect; inconclusive = small, poorly fitted or top-dose-only effect, or another doubt; inactive = no such curve, though single readings can be large or run the other way
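Cells (1,000/well) were plated 4 h before compound, then infected with HCVcc-Cre virus (~0.5 moi). After 44 h further culture, infection was read as luciferase luminescence following a 15 min substrate incubation at room temperature.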
MARV entry inh: qHTS for inhibitors of binding or entry into cells for Marburg Virus; Marburg virus pseudotyped entry inhibition, cell reporter; Potency, µM (titrated, usually from 37.8 µM), for the others: top-dose activity change, negative = inhibition, most hits filed as inhibitors; 300,000 tested, 1.8% active; calls by dose curve; tested in HEK293 cells
LASV entry inh: qHTS for Inhibitors of binding or entry into cells for Lassa Virus; Lassa virus pseudotype entry inhibition, cell reporter; Potency, µM (titrated, usually from 37.9 µM), inactives show at the top dose activity change, negative = inhibition, actives largely listed as inhibitors; 300,000 tested, 1.2% active; AID 540256, 2011; calls by dose curve; tested in HEK293 cells; also: nearly all actives have a fitted effect of over 50% in size
Vaccinia mCherry: qHTS for Stage-Specific Inhibitors of Vaccinia Orthopoxvirus: mCherry Reporter Primary qHTS. 310,000 tested, 0.63% active. Potency, µM (highest dose often 36.5 µM), for inactives: at the highest dose activity change, negative = inhibition, actives largely listed as inhibitors. Vaccinia virus mCherry reporter infection, fluorescence; calls by dose curve; tested in A549 cells; also: nearly all actives have a fitted effect of over 35% in size
VACV Venus inh: qHTS for Stage-Specific Inhibitors of Vaccinia Orthopoxvirus: Venus Reporter Primary qHTS; 330,000 tested, 0.46% active; Potency, µM (doses to about 36.5 µM), for inactives: at the highest dose activity change, negative = inhibition, most hits filed as inhibitors; Vaccinia virus Venus reporter expression, fluorescence; AID 720580, 2013; calls by dose curve; tested in A549 cells; also: nearly all actives have a fitted effect of over 30% in size
FMDV inh: High Throughput Screening for Foot and Mouth Disease Virus Antivirals. 410,000 tested, 1.2% active. AID 1159524, 2015. Potency, µM (doses to about 57.9 µM), for inactives: at the top dose activity change, negative = inhibition, hits mostly inhibitors. FMDV antiviral cell-based qHTS; calls by dose curve; tested in HEK293T cells; also: read-out not given here; nearly all actives have a fitted effect of over 45% in size
Active calls of the source: *; i = inactive; u = inconclusive; x = no result given; [ ] = another dose, or the depositor's remark. Hits are enriched below; roughly 5.3% of the tested compounds scored in any of these assays. % is scaled to controls: 0 for no effect and ±100 for the full control effect; potency is read from the fitted curve at half-maximal effect.

SMILES	HCV inh	MARV entry inh	LASV entry inh	Vaccinia mCherry	VACV Venus inh	FMDV inh
CC(Oc1ccc(Br)cc1)C(=O)N1CCc2ccccc21 (centres undefined)	5.4%	-36.4%	1.5%	x	x	-21.1%
Cc1ccc(N=Nc2ccc(O)c3ncccc23)cc1	u	u	u	12.6µM*	u	-18.5%
O=C(/C=C/[C@H]1O[C@@H](n2ccc(=O)[nH]c2=O)[C@H](O)[C@@H]1O)NCc1cccs1	x	x	x	i	-1.7%	-9.4%
O=C1OCCN/C1=C/C(=O)c1ccccc1	x	4.8%[14.2 µM]	x	x	x	x
COc1ccc(-c2nc3ccccn3c2NCc2ccc3c(c2)OCO3)cc1	-20.6%	-8.0%	15.0%	-12.7%	-2.2%	14.1%
CC(=O)c1cccc(Nc2nc(-c3cccc([N+](=O)[O-])c3)cs2)c1	2.24µM*	u	u	u	-22.2%	-15.6%
C[n+]1ccccc1/C=C/c1ccc(C#N)cc1	17.2%	u	5.8%[46.1 µM]	0.1%	-2.0%	2.2%
Cc1ccc(C(=O)NCCSc2ccccc2)cc1S(=O)(=O)Nc1ccccc1	u	23.1µM*	u	x	x	-5.6%
Cc1onc(-c2c(F)cccc2Cl)c1-c1nnc(-c2ccc(C(F)(F)F)cc2)o1	-41.6%	u	u	u	17.3%	u
COc1ccc(CCNC(=O)c2nnn(-c3ccccc3OC)c2N)cc1OC	-16.6%	-15.6%	14.7%	-16.4%	-14.6%	-19.1%
CC12CCC(O)CC1CCC1C2CCC2(C)C(C3=CC(=O)OC3)CCC12O (centres undefined)	5.01µM*	0.282µM*	0.447µM*	u	0.891µM*	u
COc1cc(OC)c(OC)cc1CN1CCOc2ccc(CN3C[C@@H](C)O[C@@H](C)C3)cc2C1	x	x	x	-14.9%	0.5%	-19.3%
N#C/C(=C/c1ccco1)C(N)=S	8.0%	u	-16.0%[46.1 µM]	i	-17.3%	-4.3%
O=C(O)CCCCCN1C(=O)C2CCCCC2C1=O (centres undefined)	-3.7%	5.0%	u	x	x	3.98µM*
COc1cc(OC)c(NC(=O)c2ccccc2F)cc1Cl	1.1%	x	x	x	x	36.0%
CCOC(=O)C1(C(=O)OCC)CC2=C(C=CC3=C(C=C2)CC(C(=O)OCC)(C(=O)OCC)C3)C1	x	6.2%[14.2 µM]	x	x	x	x
Cc1sc2ncn(CC(=O)N3CCN(c4ccccn4)CC3)c(=O)c2c1S(=O)(=O)N1CCC(C)CC1	-1.1%	-1.6%[46.1 µM]	u	i	-3.7%	-1.0%
CCOc1cc(CNC2CCCC2)cc(Cl)c1OCc1ccccc1	12.6µM*	u	u	-8.7%[1.46 µM]	u	-12.1%
Cc1ccccc1-c1ccc2ncnc(-n3ccnc3)c2c1	x	x	x	x	x	39.8µM*
Cc1ccc2[nH]c3c(N4CCN(Cc5ccc6c(c5)OCO6)CC4)ncnc3c2c1	x	0.5%	x	x	x	x
COc1cccc(-c2nn(C)c3sc(C(=O)NCc4ccc5c(c4)OCO5)cc23)c1	14.1µM*	0.5%	x	u	u	-17.5%
CC12CCC(O)CC1CCC1C2CCC2(C)C(C3=CC(=O)OC3)C(O)CC12O (centres undefined)	u	0.631µM*	3.16µM*	1.26µM*	1.78µM*	u
O=C(Nc1ccc(Cl)cc1Cl)[C@@H]1CC=C[C@@H]2CCN(Cc3ccccc3)C(=O)[C@@H]21	x	x	x	-27.0%	-17.6%	x
Cc1ccnc(Nc2nc(-c3c(C)nc4sccn34)cs2)c1	12.6µM*	-29.2%	-14.1%	x	x	u
O=C1NCC(c2ccccc2)C1C(=O)N/N=C\c1ccc(-c2cccc(Cl)c2Cl)o1 (centres undefined)	-22.9%	-18.9%	-23.3%	x	-23.5%	-18.4%
CC(C)(C)c1ccc(C(=O)NCCC(=O)Nc2cc(Cl)ccc2N2CCOCC2)cc1	11.2µM*	x	x	x	x	3.6%
c1ccc(OCCCCN2CCCCC2)cc1	-23.3%	19.4%	u	-0.2%	-22.4%	-5.9%
COc1cccc(CN(C)C(=O)c2cccc(S(=O)(=O)N3CCN(c4ccccc4)CC3)c2)c1OC	7.08µM*	0.4%	x	x	x	17.8µM*
c1ccc(CN2CCC(Nc3nc(-c4cccs4)nc4ccccc34)CC2)cc1	u	11.6µM*	u	x	x	u
